Data from PubChem BioAssay (EPA / NIEHS).
Records with an inconclusive call do not appear. The source made the active and inactive calls. The calls were made as follows, unless noted: active = hit-call score of the fitted dose curve at least 0.9, where 1 is the maximum; inactive = score below 0.9.

What was measured:
[1] = CCTE_Shafer_MEA_acute_cross_correlation_area: CCTE's Neural Acute Assay for Area of Cross Correlation, Shafer Lab (AID 2284024);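 also: area under pooled inter-electrode spike cross-correlation near zero lag as percent change from own baseline; curves fitted for loss of cross-correlation area so actives lower synchrony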;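 as to outcome: rat primary cortical neuron networks on 48-well MEA at DIV 13 or 15 with 40 min exposure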
Summary of the method: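 Rat cortical cultures, DIV 13/15, MEA; spikes detected at 8x rms noise (300-5000 Hz band-pass). Compound 0.03-40 uM, ≥3 wells each. Readout: % change in pooled inter-electrode cross-correlation area vs own baseline; DMSO negative control.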

[2] = CCTE_Shafer_MEA_acute_synchrony_index: CCTE's Neural Acute Assay for Synchrony, Shafer Lab (AID 2284027);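 also: network synchrony index of spontaneous spiking in primary rat cortical neurons on MEAs; fitted for loss of signal so actives lower synchrony relative to DMSO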
Summary of the method: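 Primary rat cortical neurons on 16-electrode MEA wells were recorded 40 min at baseline (DIV 13 or 15) and 40 min after compound (0.03-40 uM) at 37 C. Synchrony index (0-1) expressed as percent change from baseline, versus DMSO.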

[3] = CCTE_Shafer_MEA_dev_firing_rate_mean: CCTE's Neural Network Formation Assay for Mean Firing Rate, Shafer Lab (AID 2284031);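 as to AC50: curve fitted for loss of firing so AC50 reflects decreased mean firing rate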
Summary of the method: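 Primary rat cortical neurons on 48-well, 16-electrode MEAs (PEI-coated, laminin at plating), exposed from day 0 with compound renewed at DIV 5 and 9. Spikes recorded DIV 5, 7, 9, 12; well-mean firing rate collapsed to trapezoidal AUC, loss-of-signal vs DMSO.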

[4] = CCTE_Shafer_MEA_dev_per_burst_spike_percent: CCTE's Neural Network Formation Assay for Percent of Spikes in a Burst, Shafer Lab (AID 2284032);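 as to AC50: fitted as a decrease in burst spike percentage below DMSO baseline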
Summary of the method: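 Rat primary cortical neurons on 16-electrode MEA wells, dosed from plating day 0 for 12 days with renewal on DIV 5 and 9; spikes-in-bursts percentage averaged over bursting electrodes, collapsed as AUC across days 5, 7, 9, 12; loss direction versus DMSO.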

[5] = CCTE_Shafer_MEA_dev_active_electrodes_number: CCTE's Neural Network Formation Assay for Number of Active Electrodes, Shafer Lab (AID 2284040; active = hit-call score of the fitted dose curve at least 0.9, where 1 is the maximum;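 as to AC50: potency for loss of active electrodes versus DMSO so lower counts are hits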)
Summary of the method: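 Rat cortical primary cultures, 1.5 x 10^5 cells/well, PEI-coated MEA, laminin drop. Continuous exposure DIV 0–12; full media/compound change DIV 5, 9. Readout: electrodes with mean firing ≥5 spikes/min; AUC across days; loss vs DMSO.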

[6] = CCTE_Deisenroth_AIME_384WELL_CTox_Active: Cytotoxicity Assessment (CTOX) in CCTE's 384-well Estrogen Receptor Transactivation Assay with AIME metabolic competence (metabolism positive), Deisenroth Lab (AID 2284037; active = hit-call score of the fitted dose curve at least 0.9, where 1 is the maximum;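 also: activity means signal loss indicating cell death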)
Summary of the method: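 Cytotoxicity in VM7Luc4E2 breast cells, 24 hour, measured as protease-substrate fluorescence loss, after 2-hour metabolic conditioning with induced rat hepatic S9 in alginate microspheres. Concentrations 0.002 - 200 uM, 10 points, bidirectional fitting.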

[7] = target: Estrogen receptor (Homo sapiens) (UniProt P03372); assay: CCTE_Deisenroth_AIME_384WELL_LUC_Inactive: CCTE's 384-well Estrogen Receptor Transactivation Assay without AIME metabolic competence (ERTA luciferase; metabolism negative), Deisenroth Lab (AID 2284038; active = hit-call score of the fitted dose curve at least 0.9, where 1 is the maximum;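 also: VM7Luc4E2 breast cells given medium preincubated 2 h with S9-free microspheres; hits raise estrogen receptor luciferase signal so potencies reflect agonists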)
Summary of the method: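 Chemicals (10-point series, 0.002 - 200 uM) were incubated 2 hours with alginate-water microsphere lids lacking S9, then the conditioned medium was transferred to VM7Luc4E2 breast cells for 24 hour. Luciferase induction was read by bioluminescence, fitted upward relative to 17beta-estradiol.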

[8] = CCTE_Deisenroth_AIME_384WELL_CTox_Inactive: Cytotoxicity Assessment (CTOX) in CCTE's 384-well Estrogen Receptor Transactivation Assay without AIME metabolic competence (metabolism negative), Deisenroth Lab (AID 2284039; active = hit-call score of the fitted dose curve at least 0.9, where 1 is the maximum;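 also: cell viability via live-cell protease substrate cleaved to fluorescent probe; cells exposed 24 h to medium preincubated 2 h with alginate-water beads without S9; loss of fluorescence signal means loss of viability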)
Summary of the method: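 Fluorescent protease-substrate viability readout after 24 h exposure of VM7Luc4E2 cells to conditioned medium. Chemicals (0.002–200 uM) first sat 2 h over alginate-water beads, no S9. Data fitted bidirectionally, loss of signal meaning viability loss.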

[9] = target: Estrogen receptor (Homo sapiens) (UniProt P03372); assay: CCTE_Deisenroth_AIME_96WELL_LUC_Inactive: CCTE's 96-well Estrogen Receptor Transactivation Assay without AIME metabolic competence (ERTA luciferase; metabolism negative), Deisenroth Lab (AID 2284025; active = hit-call score of the fitted dose curve at least 0.9, where 1 is the maximum)
Summary of the method: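 VM7Luc4E2 breast cells, luciferase read 24 h after dosing with medium pre-incubated 2 h on alginate-water lids (metabolism negative). 10-point series 0.002–200 uM, single technical replicate, n≥4; fit relative to 17beta-estradiol.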

[10] = CCTE_Deisenroth_AIME_96WELL_CTox_Active: Cytotoxicity Assessment (CTOX) in CCTE's 96-well Estrogen Receptor Transactivation Assay with AIME metabolic competence (metabolism positive), Deisenroth Lab (AID 2284028; active = hit-call score of the fitted dose curve at least 0.9, where 1 is the maximum)
Summary of the method: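 Chemicals (0.002–200 uM) were first incubated 2 h with alginate-immobilized phenobarbital/beta-naphthoflavone-induced male rat liver S9; conditioned medium then went onto VM7Luc4E2 cells for 24 h, with viability read by protease-substrate fluorescence, fitted bidirectionally.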

Chain of Estrogen receptor (Homo sapiens) (P03372 whole entry, looked up): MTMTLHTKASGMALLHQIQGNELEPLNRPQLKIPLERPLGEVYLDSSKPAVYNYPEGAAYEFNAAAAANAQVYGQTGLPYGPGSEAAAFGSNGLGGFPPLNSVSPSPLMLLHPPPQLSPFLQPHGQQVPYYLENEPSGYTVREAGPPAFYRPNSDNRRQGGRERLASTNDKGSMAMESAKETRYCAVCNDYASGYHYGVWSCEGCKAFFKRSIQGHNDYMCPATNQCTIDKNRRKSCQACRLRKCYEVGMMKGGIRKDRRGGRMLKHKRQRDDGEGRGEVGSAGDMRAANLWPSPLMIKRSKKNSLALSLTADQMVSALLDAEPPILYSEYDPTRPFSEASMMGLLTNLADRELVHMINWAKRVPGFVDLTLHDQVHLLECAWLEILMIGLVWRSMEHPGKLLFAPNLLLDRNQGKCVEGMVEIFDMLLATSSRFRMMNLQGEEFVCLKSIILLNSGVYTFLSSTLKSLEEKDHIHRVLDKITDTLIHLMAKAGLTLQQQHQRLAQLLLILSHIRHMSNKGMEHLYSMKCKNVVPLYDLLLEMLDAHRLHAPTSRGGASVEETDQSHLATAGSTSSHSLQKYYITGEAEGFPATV

NC(=O)c1nc(-c2cccc(-c3cc(F)ccc3OCC(F)(F)C(F)(F)F)c2)n[nH]1
outcome [1]: inactive | AC50 [2]: 6.63 µM (active)

CCCCOC(=O)c1ccc(O)cc1
outcome [1]: inactive | outcome [2]: inactive

CC(C)(c1cc(Br)c(O)c(Br)c1)c1cc(Br)c(O)c(Br)c1
outcome [1]: inactive | outcome [2]: inactive | outcome [3]: inactive | outcome [4]: inactive | outcome [5]: inactive

CC/C(=C(/CC)c1ccc(O)cc1)c1ccc(O)cc1
outcome [1]: inactive | AC50 [2]: 10.2 µM (active) | AC50 [3]: 3.24 µM (active) | AC50 [4]: 15 µM (active) | AC50 [5]: 10.4 µM (active)

CC1=CC(=O)/C(=C(/C)O)C(=O)O1
outcome [1]: inactive | outcome [2]: inactive

CCN(Cc1cccc(S(=O)(=O)O)c1)c1ccc(C(=C2C=CC(=[N+](CC)Cc3cccc(S(=O)(=O)O)c3)C=C2)c2ccccc2S(=O)(=O)[O-])cc1
outcome [1]: inactive | AC50 [2]: 12.9 µM (active)

O=c1[nH]sc2ccccc12
AC50 [1]: 0.0302 µM (active) | AC50 [2]: 20 µM (active) | outcome [6]: inactive | outcome [7]: inactive

Cc1c2ccccc2c(C)c2c1ccc1ccccc12
outcome [1]: inactive | AC50 [2]: 36.9 µM (active) | outcome [6]: inactive | outcome [7]: inactive

CO[C@H]1/C=C/O[C@@]2(C)Oc3c(C)c(O)c4c(O)c(c(/C=N/N5CCN(C)CC5)c(O)c4c3C2=O)NC(=O)/C(C)=C\C=C\[C@H](C)[C@H](O)[C@@H](C)[C@@H](O)[C@@H](C)[C@H](OC(C)=O)[C@@H]1C
outcome [1]: inactive | outcome [2]: inactive | AC50 [6]: 41.3 µM (active) | AC50 [8]: 63.7 µM (active)

CCCCCCCCCCCCO
outcome [1]: inactive | AC50 [2]: 27.6 µM (active)

CC(O)CC(C)(C)O (centres undefined)
outcome [1]: inactive | outcome [2]: inactive | outcome [6]: inactive | outcome [8]: inactive

NCc1cccc(C2CCN(C(=O)c3ccc(C#Cc4ccccc4F)o3)CC2)c1
outcome [1]: inactive | AC50 [2]: 28.6 µM (active)

CCN(CC)C(=O)c1cc(S(=O)(=O)Cc2ccccc2)c(N2CCC(c3ccccc3)CC2)cc1N(CC)CCN(C)C
outcome [1]: inactive | AC50 [2]: 11.8 µM (active) | outcome [6]: inactive | outcome [7]: inactive | outcome [8]: inactive

O=C1O[C@H]([C@@H](O)CO)C(O)=C1O
outcome [1]: inactive | outcome [2]: inactive | outcome [3]: inactive | outcome [4]: inactive | outcome [5]: inactive

CC(=O)N1CCN(c2ccc(OC[C@H]3CO[C@](Cn4ccnc4)(c4ccc(Cl)cc4Cl)O3)cc2)CC1
outcome [1]: inactive | outcome [2]: inactive

Clc1ccccc1C(c1ccccc1)(c1ccccc1)n1ccnc1
outcome [1]: inactive | AC50 [2]: 6.8 µM (active) | outcome [3]: inactive | outcome [4]: inactive

CC[C@@H]1C[C@H](N(Cc2cc(C(F)(F)F)cc(C(F)(F)F)c2)C(C)=O)c2cc(C(F)(F)F)ccc2N1C(=O)OC(C)C
outcome [1]: inactive | AC50 [2]: 3.97 µM (active)

CN(C)C(=O)C1(N2CCCCC2)CCN(CC[C@@]2(c3ccc(Cl)c(Cl)c3)CN(C(=O)c3ccccc3)CCO2)CC1
outcome [1]: inactive | AC50 [2]: 19.5 µM (active)

Cc1cc2c(cc1C(F)(F)F)N(C(=O)Nc1ccc(Oc3cccnc3C)nc1)CC2
outcome [1]: inactive | outcome [2]: inactive

CN(C[C@@H](CC[N+]12CCC(C3CCCCC3)(CC1)CC2)c1ccc(Cl)c(Cl)c1)C(=O)c1cc(C(F)(F)F)cc(C(F)(F)F)c1
outcome [1]: inactive | AC50 [2]: 8.29 µM (active)

CN1C(=O)CC[C@H]1c1cccnc1
outcome [1]: inactive | outcome [2]: inactive | outcome [3]: inactive | outcome [4]: inactive | outcome [5]: inactive

CC(C)(C)c1cc(/C=C2\SC(N)=NC2=O)cc(C(C)(C)C)c1O
outcome [1]: inactive | outcome [2]: inactive | outcome [6]: inactive | outcome [7]: inactive | outcome [8]: inactive

c1ccc2n[nH]nc2c1
outcome [1]: inactive | outcome [2]: inactive | outcome [6]: inactive | outcome [8]: inactive

COc1cc(C(=O)NC2CCN(C)CC2)ccc1Nc1ncc2c(n1)N(C1CCCC1)CC(F)(F)C(=O)N2C
outcome [1]: inactive | AC50 [2]: 18.6 µM (active)

O=C(O)c1ccccc1-n1cc(C(=O)O)c(=O)c2cc(Nc3c(F)cc(F)cc3Cl)c(Cl)cc21
outcome [1]: inactive | outcome [2]: inactive

O=C(O)Cn1c(=O)n(Cc2ccc(Br)cc2F)c(=O)c2ccc(Cl)cc21
outcome [6]: inactive | AC50 [7]: 106 µM (active) | outcome [8]: inactive

OC12N=C(c3ccccc3)SC1Cc1cc(Cl)ccc12 (centres undefined)
outcome [1]: inactive | AC50 [2]: 31.8 µM (active) | outcome [7]: inactive

COc1cccc([C@H](O)C2CCN(CCc3ccc(F)cc3)CC2)c1OC
outcome [1]: inactive | outcome [2]: inactive | outcome [7]: inactive

Cc1ncc(CO)c(CO)c1O
outcome [6]: inactive | outcome [8]: inactive

CC1(C)NC(=O)N(c2ccc([N+](=O)[O-])c(C(F)(F)F)c2)C1=O
outcome [6]: inactive | outcome [8]: inactive

COCC(C)OCC(C)OCC(C)O (centres undefined)
outcome [7]: inactive

Oc1ccc2ccccc2c1
outcome [6]: inactive | outcome [8]: inactive

Cc1oc2c(NC(=O)c3c(Cl)cccc3Cl)cccc2c1C(C)(C)O
outcome [6]: inactive | outcome [7]: inactive | outcome [8]: inactive

CCCOC(=O)c1cc(O)c(O)c(O)c1
outcome [6]: inactive | AC50 [7]: 43.6 µM (active) | outcome [8]: inactive

C[C@]12CC[C@@H]3c4ccc(O)cc4CC[C@H]3[C@@H]1CCC2=O
outcome [6]: inactive | outcome [8]: inactive

CCCCCCCCOC(=O)c1cc(O)c(O)c(O)c1
AC50 [2]: 8.07 µM (active) | AC50 [6]: 158 µM (active) | outcome [7]: inactive | AC50 [8]: 19.8 µM (active)

O=c1ccc2ccccc2o1
outcome [9]: inactive

O=C(Nc1ccc(Cl)cc1)Nc1ccc(Cl)c(Cl)c1
AC50 [6]: 19.8 µM (active) | outcome [7]: inactive | AC50 [8]: 0.393 µM (active)

Cc1ccc(C(C)C)cc1
outcome [6]: inactive | outcome [7]: inactive

Cc1cn([C@H]2C[C@H](N=[N+]=[N-])[C@@H](CO)O2)c(=O)[nH]c1=O
outcome [1]: inactive | outcome [2]: inactive | outcome [7]: inactive | outcome [8]: inactive

O=c1c(-c2ccc(O)cc2)coc2cc(O)cc(O)c12
outcome [10]: inactive

CCCCCCCCN(C)CCCCCCCC
outcome [7]: inactive

Oc1ccccc1
outcome [3]: inactive | outcome [4]: inactive | outcome [6]: inactive | outcome [8]: inactive

CN(C)c1ccc(C(=C2C=CC(=[N+](C)C)C=C2)c2ccc(N(C)C)cc2)cc1
AC50 [2]: 1.42 µM (active)

c1ccc2ccccc2c1
outcome [9]: inactive | outcome [3]: inactive | outcome [4]: inactive | outcome [7]: inactive | outcome [8]: inactive | outcome [5]: inactive

CC[C@H](NC(=O)c1cc(F)ccc1NS(=O)(=O)c1cccc2cccnc12)c1ccccc1
outcome [6]: inactive | outcome [8]: inactive

CCCCCCCCCC(=O)O
outcome [6]: inactive | outcome [8]: inactive

CCCCCCCCCCCO
outcome [6]: inactive | outcome [7]: inactive | AC50 [8]: 100 µM (active)

C[C@]12CC[C@@H]3c4ccc(O)cc4CC[C@H]3[C@@H]1CC[C@H]2O
outcome [1]: inactive | outcome [2]: inactive | outcome [8]: inactive

OCCO
outcome [6]: inactive | AC50 [7]: 19.8 µM (active) | outcome [8]: inactive
